Measurements from PubChem BioAssay (Tox21).
Results filed as inconclusive are left out. Calls of active or inactive are those of the source. Calls follow the shape of the dose curve; as a rule, active = well fitted curve in the direction sought with a large enough effect in the repeat runs; inconclusive = weak or mixed curves; inactive = no such curve, though single readings can be large; an effect the other way counts as inactive or inconclusive.

Assays:
[1] = qHTS RealTime-Glo MT Cell Viability Assay in HepG2 cells - 40 hour (AID 1224870); also: nearly all actives have a fitted effect of over 50% in size
In short: (§1)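 HepG2 cells mixed with RealTime-Glo MT reagents (NanoLuc plus cell-permeant prosubstrate) were seeded at 600 cells/well, incubated 5 h at 37 C/5% CO2, then pinned with compounds in DMSO; nonlytic luminescence tracked viability during 40 h treatment.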

[2] = A CellTox Green Cytotoxicity Assay to monitor cytotoxicity in HEK293 cells - 40 hour (AID 1224871); also: nearly all actives have a fitted effect of over 45% in size
In short: (§2)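 Fluorescence intensity, read at 0, 8, 16, 24, 32 and 40 h of compound treatment, reflected dye binding to DNA of dead HEK293 cells; compounds (23 nL, DMSO) were added 5 h after plating cells with reagent.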

[3] = qHTS RealTime-Glo MT Cell Viability Assay in HepG2 cells - 8 hour (AID 1224873); also: nearly all actives have a fitted effect of over 55% in size
In short: as §1

[4] = qHTS RealTime-Glo MT Cell Viability Assay in HEK293 cells - 40 hour (AID 1224874); settings: RealTime-Glo luminescence; max response: active compounds read low; also: nearly all actives have a fitted effect of over 50% in size
In short: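 Viable HEK293 cells reduce a cell-permeant prosubstrate; the product diffuses out and is consumed by NanoLuc in the medium to give light. Compounds went in after a 5 h incubation and plates were read over the treatment course.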

[5] = A CellTox Green Cytotoxicity Assay to monitor cytotoxicity in HEK293 cells - 24 hour (AID 1224875); also: series mostly up to about 77 µM; nearly all actives have a fitted effect of over 45% in size
In short: as §2

[6] = A CellTox Green Cytotoxicity Assay to monitor cytotoxicity in HepG2 cells - 16 hour (AID 1224876); also: nearly all actives have a fitted effect of over 45% in size
In short: (§3)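 Using 1536-well format, dye-containing HepG2 suspension was seeded, allowed 5 h at 37 C/5% CO2, dosed by pintool with compounds, positive and negative controls, and imaged for fluorescence across 40 h.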

[7] = qHTS RealTime-Glo MT Cell Viability Assay in HepG2 cells - 32 hour (AID 1224877); also: nearly all actives have a fitted effect of over 55% in size
In short: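 qHTS, HepG2, 600 cells/well, RealTime-Glo (NanoLuc + prosubstrate) added with cells; 5 h preincubation; DMSO compound addition; 37 C; luminescence at 0/8/16/24/32/40 h.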

[8] = A CellTox Green Cytotoxicity Assay to monitor cytotoxicity in HepG2 cells - 24 hour (AID 1224878); also: nearly all actives have a fitted effect of over 45% in size
In short: as §3

[9] = A CellTox Green Cytotoxicity Assay to monitor cytotoxicity in HepG2 cells - 40 hour (AID 1224879); also: nearly all actives have a fitted effect of over 40% in size
In short: as §3

[10] = qHTS RealTime-Glo MT Cell Viability Assay in HEK293 cells - 16 hour (AID 1224872); also: top concentration of the series differs between compounds; nearly all actives have a fitted effect of over 50% in size
In short: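 Assay medium contained NanoLuc luciferase plus cell-permeant prosubstrate, added with HEK293 cells at 600 cells/well. After 5 h at 37 C/5% CO2 compounds were added; plates stayed at 37 C for 40 h with serial luminescence reads.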
% is scaled to controls: 0 for no effect and ±100 for the full control effect.

COc1ccc(NC(C)=O)cc1
inactive: Potency [1] | Potency [2] | outcome [3] | max response [4] -7.34% | Potency [5] | Potency [6] | Potency [7] | Potency [8]

Cc1ccccc1Br
inactive: Potency [1] | Potency [2] | outcome [3] | max response [4] 5.36% | Potency [5] | Potency [6] | Potency [7] | Potency [8] | Potency [9]

Nc1ccc2cc(S(=O)(=O)O)ccc2c1
inactive: Potency [1] | Potency [2] | outcome [3] | max response [4] -14% | Potency [5] | Potency [6] | Potency [7] | Potency [8]

CC(C)(O)C(=O)c1ccc(OCCO)cc1
inactive: Potency [1] | Potency [2] | Potency [10] | Potency [6] | Potency [7] | Potency [8] | Potency [9]

CC(C)(C)N(CCO)CCO
inactive: Potency [1] | Potency [2] | Potency [10] | max response [4] 0.933% | Potency [5] | Potency [7] | Potency [8] | Potency [9]

CCCC(C)C(=O)O (stereo not drawn)
inactive: Potency [1] | Potency [2] | outcome [3] | max response [4] -23.4% | Potency [5] | Potency [7] | Potency [8]

CCCCCCC(CCCCCCCCCCC(=O)OCC(COC(C)=O)OC(C)=O)OC(C)=O (stereo not drawn)
inactive: Potency [1] | Potency [2] | Potency [10] | Potency [7] | Potency [8] | Potency [9]

C=C(C)C(=O)OCCCCCCCCCCCCCCCCCC
inactive: activity change, negative = cytotoxic [1] 13.1% [at 15.8 µM] | cytotoxicity increase [2] 0.266% [at 15.8 µM] | viability change, negative = cytotoxic [3] -0.392% [at 15.8 µM] | max response [4] 3.5% | activity change [5] 0.0651% [at 15.8 µM, active compounds read high] | cytotoxicity increase [6] 3.12% [at 15.8 µM] | activity change, negative = cytotoxic [7] 6.06% [at 15.8 µM] | cytotoxicity [8] -0.0576% [at 15.8 µM] | cytotoxicity increase [9] 2.24% [at 15.8 µM]

CN(C)N=Nc1ccccc1
inactive: Potency [1] | Potency [2] | Potency [10] | max response [4] 15% | Potency [5] | Potency [6] | Potency [7] | Potency [8] | Potency [9]

CN(C)CCOC(c1ccc(Cl)cc1)c1ccccn1 (stereo not drawn)
inactive: Potency [1] | Potency [2] | Potency [10] | Potency [6] | Potency [7] | Potency [8] | Potency [9]

CC(C)CCCC(C)NCCC(C)C (stereo not drawn)
inactive: Potency [1] | Potency [2] | Potency [10] | max response [4] 0.252% | Potency [6] | Potency [7] | Potency [8] | Potency [9]

Nc1cc(C(Cl)=C(Cl)Cl)c(S(N)(=O)=O)cc1S(N)(=O)=O
inactive: Potency [1] | Potency [2] | Potency [10] | max response [4] -0.745% | Potency [5] | Potency [6] | Potency [7] | Potency [8] | Potency [9]

O=C1CC2(CCCC2)CC(=O)N1
inactive: Potency [1] | Potency [2] | Potency [10] | max response [4] 3.72% | Potency [6] | Potency [7] | Potency [8] | Potency [9]

NC(=O)c1c(Cl)cccc1Cl
inactive: Potency [1] | Potency [2] | outcome [3] | max response [4] -0.288% | Potency [5] | Potency [6] | Potency [7] | Potency [8] | Potency [9]

CCCCCCCCCCCl
inactive: Potency [1] | Potency [2] | Potency [10] | max response [4] 6.94% | Potency [6] | Potency [7] | Potency [8] | Potency [9]

COC(C(=O)O)c1ccccc1 (stereo not drawn)
inactive: Potency [1] | Potency [2] | outcome [3] | max response [4] 2.29% | Potency [5] | Potency [6] | Potency [7] | Potency [8]

CCCCCCCCCCCCCCCCCCOCC(O)CO (stereo not drawn)
inactive: Potency [1] | Potency [2] | Potency [10] | max response [4] -20.9% | Potency [5] | Potency [7]

CCCCc1ccc2cccc(S(=O)(=O)O)c2c1
inactive: Potency [1] | Potency [2] | Potency [10] | Potency [6] | Potency [7]

CCCCCCOC(=O)c1ccccc1O
inactive: Potency [1] | Potency [2] | outcome [3] | max response [4] -8.04% | Potency [5] | Potency [6] | Potency [7] | Potency [8] | Potency [9]

NC(CS)C(=O)O (stereo not drawn)
inactive: Potency [1] | Potency [2] | outcome [3] | max response [4] 1.35% | Potency [6] | Potency [7] | Potency [8] | Potency [9]

C#CC(C)(O)CC(C)C (stereo not drawn)
inactive: Potency [1] | Potency [2] | outcome [3] | Potency [6] | Potency [7] | Potency [8] | Potency [9]

CC(C)c1cccc(C(C)C)c1N
inactive: Potency [1] | Potency [10] | max response [4] -0.332% | Potency [7]

CC(C)[N+](C)(C)CC(O)COc1cccc2ccccc12 (stereo not drawn)
inactive: Potency [2] | Potency [10] | outcome [3] | max response [4] 6.37% | Potency [6] | Potency [8] | Potency [9]

O=C(O)Cc1cc(I)c(Oc2cc(I)c(O)c(I)c2)c(I)c1
inactive: Potency [1] | Potency [10] | outcome [3] | max response [4] 1.65% | Potency [7] | Potency [8]

CC(C)CCOC(=O)CC(C)C
inactive: Potency [1] | Potency [10] | outcome [3] | max response [4] 14.4% | Potency [7] | Potency [8] | Potency [9]

NC(=O)CCCCC1CCSS1 (stereo not drawn)
inactive: Potency [1] | Potency [2] | outcome [3] | max response [4] 4.59% | Potency [7] | Potency [8] | Potency [9]

Fc1ccccc1-c1ccccc1
inactive: Potency [1] | Potency [10] | outcome [3] | max response [4] -21.5% | Potency [6] | Potency [7] | Potency [8]

CC(=O)N[C@@H](CCC(N)=O)C(=O)O
inactive: Potency [1] | Potency [2] | outcome [3] | Potency [5] | Potency [7] | Potency [8] | Potency [9]
